Out of some 1,500 compounds screened, about 460 (31%) were called active. Roughly 1% stayed inconclusive and do not appear here.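 Rule for the calls: active = curve reaches 40% activation over neutral controls at an AC40 no higher than the top valid tested concentration; inconclusive = no clear call, values can overlap the other calls; inactive = signal moving opposite to the expected increase, and the rest.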 Only a sample is shown. Results with a measured potency or affinity are listed apart.
assay: GLuc-reported insulin release enhancers, glucose-stimulated beta cells – cell-based, INS-1E, Gaussia luciferase, luminescence, cherry-pick, set 2, dose response (AID 977607); settings: INS-1E GLuc insulin secretion reporter, 2-3 h, hits give high values; at 35 µM, 100% = signal doubled over neutral wells unless noted;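 note: 0% = median of the plate neutral control wells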

Max activation, inactive:
O=C(NCc1ccccc1)C(c1ccncc1)n1c(=O)c(-c2ccccc2)nc2ccccc21 (centres undefined) -12.6% [at 1.2 µM, 100% = signal doubled over neutral wells], O=C(OC1CCOC1=O)c1cc(-c2ccc(Cl)cc2)nc2ccccc12 (centres undefined) 34.2% [at 3.8 µM, 100% = signal doubled over neutral wells], COc1cc(C)c(C)cc1S(=O)(=O)N1CCCCC1c1cccnc1 (centres undefined) 13% [at 1.2 µM, 100% = signal doubled over neutral wells], CCc1nc2ccc(C(=O)NCCCN(C)C)cn2c1N(C)Cc1ccc(OC)cc1 -28.3% [at 0.046 µM, 100% = signal doubled over neutral wells], COC(=O)C1=C(C)NC(=S)NC1c1cccc(OC)c1 (centres undefined) -19.4% [at 0.046 µM, 100% = signal doubled over neutral wells], CC1CN(S(=O)(=O)c2cc(C(=O)NC(C)c3cccnc3)ccc2Cl)CC(C)O1 (centres undefined) -33%, O=C1c2[nH]nc(-c3ccccc3)c2C(c2ccccc2)N1c1ccccc1 (centres undefined) -31.9%, COc1ccccc1CNC(=O)CCNS(=O)(=O)c1ccc2[nH]c(=O)oc2c1 -23% [at 0.015 µM, 100% = signal doubled over neutral wells], COC(=O)c1cc(S(=O)(=O)NCC2CCN(Cc3cc(C)ccc3C)CC2)c[nH]1 -22.8% [at 11 µM, 100% = signal doubled over neutral wells], O=C(c1ccco1)N1CCN(C2CN(Cc3ccccc3)S(=O)(=O)C2)CC1 (centres undefined) 13.2% [at 0.135 µM, 100% = signal doubled over neutral wells], Cn1cc(Br)c(C(=O)NNC(=O)c2ccccc2)n1 -8.88% [at 0.015 µM, 100% = signal doubled over neutral wells], Cc1[nH]n(-c2ccc(Br)cc2)c(=O)c1/C=N/NC(=O)c1ccccc1 -37.8%, O=C(Nc1cccnc1Cl)C1=NN(c2ccccc2)C(=O)CC1 -19.3% [at 0.42 µM, 100% = signal doubled over neutral wells], C/C=C/Cn1c(N2CCCCCC2)nc2c1c(=O)[nH]c(=O)n2C 53.5%, Cn1c(=O)[nH]c(=O)c2c1nc(N1CCCCC1)n2C/C=N/Nc1ccc(C(=O)O)cc1 40.2% [at 0.0016 µM, 100% = signal doubled over neutral wells], C[C@@H]1CC2=C(C(=O)OC(C)(C)O2)[C@H](c2ccc(Cl)cc2)O1 -23% [at 0.42 µM, 100% = signal doubled over neutral wells], Cc1nc2ccccc2c2oc(C(=O)N3CCCC(C)C3)cc12 (centres undefined) -8.46% [at 11 µM, 100% = signal doubled over neutral wells], COc1ccc(CCNC(=O)Cc2ccc3c(c2)OCO3)cc1OC -22.4% [at 0.42 µM, 100% = signal doubled over neutral wells], CCOC(=O)Cc1csc(NC(=O)c2ccc(OC)c(OC)c2)n1 24.7%, Cc1c(C(=O)N(C)CCc2cnn(C)c2)oc2c(F)cccc12 -14.1% [at 3.8 µM, 100% = signal doubled over neutral wells], CC(=O)Nc1ccc(S(=O)(=O)Nc2ccc3c(c2)n(C)c(=O)n3C)c(C)c1 -23.1%, CCCCn1c(=O)n(C)c(=O)c2c3c(sc21)COC(C)(C)C3 -17% [at 0.015 µM, 100% = signal doubled over neutral wells], O=C(NCc1cccnc1)c1cccc(S(=O)(=O)NCc2ccccc2)c1 -24% [at 0.0016 µM, 100% = signal doubled over neutral wells], COc1ccc(C(=O)Nc2ccccc2C(=O)NCc2cccnc2)cc1OC 42.3% [at 0.42 µM, 100% = signal doubled over neutral wells], c1ccc(CCN2CCN=C2Nc2ccccc2)cc1 -31.5% [at 0.42 µM, 100% = signal doubled over neutral wells], CN(C)C=NC(=O)c1ccc(N2CCN(c3ncc(C(F)(F)F)cc3Cl)CC2)cc1 -20.4% [at 11 µM, 100% = signal doubled over neutral wells], CN(C)c1nc(=NCc2cccs2)ss1 -34.9% [at 11 µM, 100% = signal doubled over neutral wells], CNC(=O)C1CC(=O)N(c2ccc(OCC(=O)Nc3ccccc3)cc2)C1 (centres undefined) -14.9% [at 0.135 µM, 100% = signal doubled over neutral wells], CCCc1cc(=O)oc2cc(OCC(=O)NC3CCN(Cc4ccccc4)CC3)ccc12 -23.5%, COc1cc2[nH]c3c(Cl)ncnc3c2cc1OC -29.3% [at 3.8 µM, 100% = signal doubled over neutral wells], CCCn1c(=O)c(C(=O)NCc2ccccc2)c(O)c2ccccc21 -28%, O=C(CCc1nc2ccccc2c(=O)[nH]1)NNC(=O)c1cccc(Cl)c1 -14.7% [at 0.015 µM, 100% = signal doubled over neutral wells], COc1ccnc(N2CCN(c3cccc(C(F)(F)F)c3)CC2)c1C#N 81.3%, CN(C)CCCN(C(=O)c1ccco1)c1nc2c(F)cccc2s1 -22.6% [at 0.015 µM, 100% = signal doubled over neutral wells], CCOc1ccc2ccc(OCC)c(/C=N/n3cnnc3)c2c1 -33.7%, Cc1cc2cc(C#N)c(N3CCOCC3)nc2cc1Cl -10.5% [at 0.015 µM, 100% = signal doubled over neutral wells], O=C1CC(=O)Nc2cc(S(=O)(=O)NCc3cccs3)ccc2N1 -18.8% [at 0.0016 µM, 100% = signal doubled over neutral wells], CCOC(=O)c1c(S(=O)(=O)NCCc2ccc(OC)c(OC)c2)c(C)n(C)c1C -18.5% [at 0.135 µM, 100% = signal doubled over neutral wells], COc1ccc(CCN(C)C(=O)CCNS(=O)(=O)c2ccccc2C(F)(F)F)cc1OC -10.8% [at 0.135 µM, 100% = signal doubled over neutral wells], COc1ccc(CCN=C(N)NS(=O)(=O)c2ccc(C)c(C)c2)cc1OC 23.8% [at 0.0016 µM, 100% = signal doubled over neutral wells], COc1ccc(CCNC(=O)C(=O)NN=C2CCCCCCC2)cc1OC -11.7% [at 0.005 µM, 100% = signal doubled over neutral wells], COc1ccc(CCNS(=O)(=O)c2ccc(Cl)s2)cc1OC 28.1%, COc1ccc(CCNc2ccncn2)cc1OC -13.5% [at 0.0016 µM, 100% = signal doubled over neutral wells], Cc1ccc(NC(=O)[C@@H](Cc2ccccc2)NC(=O)[C@H]2O[C@@H](n3ccc(=O)[nH]c3=O)[C@H](O)[C@@H]2O)cc1C -17.1% [at 0.015 µM, 100% = signal doubled over neutral wells], COc1ccc(NC(=O)C2CCCN2S(=O)(=O)c2ccc3c(c2)CC(C)N3C(C)=O)cc1OC (centres undefined) -19.4% [at 0.005 µM, 100% = signal doubled over neutral wells], COc1cccc(NC(=O)CN(C)C(=O)Cn2[nH]c(=O)c3ccccc3c2=O)c1 -27.7% [at 1.2 µM, 100% = signal doubled over neutral wells], COc1cc2c(cc1OC)C(CSc1ccccc1C(=O)O)=NC(C)(C)C2 30.8%, O=C(NCC1(O)CCCCC1)C1CCC(=O)N(Cc2ccccc2F)C1 (centres undefined) -16.4%, CCOC(=O)c1sc(NC(C)=O)nc1-c1ccccc1 -16.3% [at 0.046 µM, 100% = signal doubled over neutral wells], CN(C(=O)COC(=O)c1cccs1)c1ccccc1 -16.8% [at 0.0016 µM, 100% = signal doubled over neutral wells], O=C(Nc1cccnc1)c1cnn2c(C(F)F)cc(C3CC3)nc12 30.2% [at 11 µM, 100% = signal doubled over neutral wells], Cc1cc(C(F)F)n2ncc(C(=O)NCc3ccc(F)cc3)c2n1 -18% [at 1.2 µM, 100% = signal doubled over neutral wells], CC(=O)Nc1cc(-c2ccc(N3CCN(C)CC3)cc2)cn2c(-c3cccc(C(=O)N(C)C)c3)cnc12 -24% [at 0.046 µM, 100% = signal doubled over neutral wells], COc1ccc(-c2cc(NC=O)c3ncc(-c4ccc(OC)c(OC)c4)n3c2)cc1 90% [at 3.8 µM, 100% = signal doubled over neutral wells]
